# Test results published in the supplement of paper PMC8975748.
# Counter-ions that a name gives are not always drawn.
# System: Saccharomyces cerevisiae BY4741 SeMeCo community
# Test: z-score of subpopulation abundance vs DMSO median, subpopulation auxotrophic for H; higher = larger share of this subpopulation than in DMSO controls
# Conditions: 10 µM; 24 h; SM minimal medium; subpopulation (auxotrophy): H
# Experimental: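 Fluorescent four-plasmid SeMeCo (self-establishing metabolically cooperating S. cerevisiae BY4741 community; plasmids pH-mRuby2, pL-mWasabi, pU-eCFP, pM-TagRFP657) was grown 24 h in minimal SM medium with each Selleck FDA-approved drug at 10 µM in 384-well plates. Cells were fixed and imaged by high-content confocal microscopy. For each auxotrophic subpopulation (and the prototroph), a z-score gives the deviation from the DMSO vehicle-control population median.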
row,Structure (SMILES),z-score of subpopulation abundance
1,CCN1CC(CCN2CCOCC2)C(c2ccccc2)(c2ccccc2)C1=O (stereo not given) [Doxapram HCl],-0.42
2,C=C1CCC2C(C)(CO)C(O)CCC2(C)C1CC=C1C=COC1=O (stereo not given) [Dehydroandrographolide],0.8
3,CC[C@H](C)C(=O)O[C@H]1C[C@@H](C)C=C2C=C[C@H](C)[C@H](CC[C@@H]3C[C@@H](O)CC(=O)O3)[C@H]21 [Lovastatin],-0.06
4,CCCCOc1cc(C(=O)NCCN(CC)CC)c2ccccc2n1 [Dibucaine HCl],-0.92
5,CN1CC(=O)N2[C@H](c3ccc4c(c3)OCO4)c3[nH]c4ccccc4c3C[C@@H]2C1=O [Tadalafil],0.35
6,"CC[C@H](Nc1ncnc2[nH]cnc12)c1nc2cccc(F)c2c(=O)n1-c1ccccc1 [Idelalisib (CAL-101, GS-1101)]",0.31
7,COCCCN1CCC(NC(=O)c2cc(Cl)c(N)c3c2OCC3)CC1 [Prucalopride Succinate],-0.29
8,COC(=O)C1=C(C)NC(C)=C(C(=O)OCC(C)C)C1c1ccccc1[N+](=O)[O-] (stereo not given) [Nisoldipine],0.84
9,O=C1[C@@H]2[C@H]3CC[C@H](C3)[C@@H]2C(=O)N1C[C@@H]1CCCC[C@H]1CN1CCN(c2nsc3ccccc23)CC1 [lurasidone],0.55
10,Nc1nc(O)c2ncn(CCC(CO)CO)c2n1 [Penciclovir],0.22
11,O=C(NCCN1CCOCC1)c1ccc(Cl)cc1,-0.65
12,CC1=C(C(=O)OCCN(Cc2ccccc2)c2ccccc2)C(c2cccc([N+](=O)[O-])c2)C(P2(=O)OCC(C)(C)CO2)=C(C)N1 (stereo not given) [Efonidipine],1.79
13,NCc1ccccc1CC(=O)N[C@@H]1C(=O)N2C(C(=O)O)=C(CSc3nnnn3CC(=O)O)CS[C@H]12 [Ceforanide],2.15
14,CN(C)CCCN1c2ccccc2Sc2ccccc21 [Promazine hydrochloride],-0.82
15,O=C(c1ccc(OCCN2CCCCC2)cc1)c1c(-c2ccc(O)cc2)sc2cc(O)ccc12 [Raloxifene HCl],0.59
16,O=C(O)C[C@H](O)C[C@H](O)/C=C/c1c(C2CC2)nc2ccccc2c1-c1ccc(F)cc1 [Pitavastatin Calcium],1.86
17,CCc1cccc2c3c([nH]c12)C(CC)(CC(=O)O)OCC3 (stereo not given) [Etodolac],-0.66
18,C=CC[N+]1([C@H]2C[C@H]3[C@@H]4CC[C@H]5C[C@H](O)[C@@H](N6CCOCC6)C[C@]5(C)[C@H]4CC[C@]3(C)[C@H]2OC(C)=O)CCCC1 [Rocuronium Bromide],-0.21
19,CC[C@H](C)C(=O)O[C@H]1CCC=C2C=C[C@H](C)[C@H](CC[C@@H]3C[C@@H](O)CC(=O)O3)[C@H]21 [Mevastatin],-0.21
20,NCCc1ccc(O)c(O)c1 [Dopamine HCl],-0.34

row,Structure (SMILES),z-score of subpopulation abundance
1,C[C@@H]1[C@H](O)[C@@H](C)/C=C/C=C/C=C/C=C/C=C/C=C/C=C/[C@H](O[C@@H]2O[C@H](C)[C@@H](O)[C@H](N)[C@@H]2O)C[C@@H]2O[C@](O)(C[C@@H](O)C[C@@H](O)[C@H](O)CC[C@@H](O)C[C@@H](O)CC(=O)O[C@H]1C)C[C@H](O)[C@H]2C(=O)O [Amphotericin B],-5.04
2,CCOc1cc(N)c(Cl)cc1C(=O)NCC1CN(Cc2ccc(F)cc2)CCO1 (stereo not given) [Mosapride Citrate],-0.34
3,CNCC[C@H](Oc1cccc2ccccc12)c1cccs1 [Duloxetine HCl],-0.45
4,CCCNC(C)C(=O)Nc1ccccc1C (stereo not given) [Prilocaine],0.48
5,CC(=O)O[C@]1(C(C)=O)CC[C@H]2[C@@H]3C[C@H](C)C4=CC(=O)CC[C@]4(C)[C@H]3CC[C@@]21C [Medroxyprogesterone acetate],0.12
6,CCC[C@@H]1C[C@@H](C(=O)N[C@@H]([C@H]2O[C@H](SC)[C@H](O)[C@@H](O)[C@H]2O)[C@@H](C)O)N(C)C1 [Lincomycin HCl],-0.53
7,Nc1ccc(S(=O)(=O)Nc2ncccn2)cc1 [Sulfadiazine],-0.65
8,Cc1c[nH]c(=O)[nH]c1=O [Thymine],-0.36
9,CC(C)Cc1ccc(C(C)C(=O)O)cc1 (stereo not given) [Ibuprofen Lysine],-0.2
10,CC1(C)CC[C@]2(C(=O)O)CC[C@]3(C)C(=CC[C@@H]4[C@@]5(C)CC[C@H](O)C(C)(C)[C@@H]5CC[C@]43C)[C@@H]2C1 [Oleanolic Acid],-0.07
11,CN(C/C=C/C#CC(C)(C)C)Cc1cccc2ccccc12 [Terbinafine HCl],-0.56
12,C#CCN[C@@H]1CCc2ccccc21 [Rasagiline],-0.48
13,CO/N=C(\C(=O)N[C@@H]1C(=O)N2C(C(=O)O)=C(CSc3nc(=O)c(O)nn3C)CS[C@H]12)c1csc(N)n1 [Ceftriaxone Sodium Trihydrate],-0.32
14,CCCC1CC(C(=O)NC(C(C)Cl)C2OC(SC)C(O)C(O)C2O)N(C)C1 (stereo not given) [Clindamycin alcoholate],0.65
15,CCC[C@@H]1C[C@@H](C(=O)N[C@@H]([C@H]2O[C@H](SC)[C@H](O)[C@@H](O)[C@H]2O)[C@@H](C)O)N(C)C1 [Lincomycin Hydrochloride Monohydrate],-0.54
16,CC(C)[N+](C)(CCOC(=O)C1c2ccccc2Oc2ccccc21)C(C)C [Propantheline bromide],0.9
17,CC[C@H]1OC(=O)C[C@@H](O)[C@H](C)[C@@H](O[C@@H]2O[C@H](C)[C@@H](O)[C@H](N(C)C)[C@H]2O)[C@@H](CCN2C[C@H](C)C[C@H](C)C2)C[C@@H](C)C(=O)/C=C/C(C)=C/[C@@H]1CO[C@@H]1O[C@H](C)[C@@H](O)[C@@H](OC)[C@H]1OC [Tilmicosin phosphate],2.1
18,C/C=C\c1ccc(O)c(OC)c1 [Isoeugenol],-0.8
19,O=C(N[C@H](CO)[C@H](O)c1ccc([N+](=O)[O-])cc1)C(Cl)Cl [Chloramphenicol],-0.01
20,CN(C)C(=O)COC(=O)Cc1ccc(OC(=O)c2ccc(NC(=N)N)cc2)cc1 [Camostat Mesilate],0.16
